# The whole screen tested about 16,000 compounds, of which about 5,800 (36%) were called active. Not shown: some 23% with an inconclusive outcome. The list shows a part of the results. Values without a mark were called inactive. The call rests on the fitted dose curve; in most records, active means well fitted curve in the direction sought with a large enough effect; inconclusive means small, poorly fitted or top-dose-only effect, or effect the other way; inactive means no such curve, though single readings can be large or run the other way.
# Target: Cytochrome P450 2C19 (Homo sapiens) (UniProt P33261)
# Experiment: Cytochrome panel assay with activity outcomes
# Settings: recombinant CYP, pro-luciferin dealkylation, luminescence, p450-cyp2c19; series mostly up to 57.1 µM; activity, negative = inhibition: at the top concentration
# On the % scale 0 is the no-effect control and ±100 the full control effect.
# Cytochrome P450 2C19 (Homo sapiens), sequence (P33261 whole entry, looked up): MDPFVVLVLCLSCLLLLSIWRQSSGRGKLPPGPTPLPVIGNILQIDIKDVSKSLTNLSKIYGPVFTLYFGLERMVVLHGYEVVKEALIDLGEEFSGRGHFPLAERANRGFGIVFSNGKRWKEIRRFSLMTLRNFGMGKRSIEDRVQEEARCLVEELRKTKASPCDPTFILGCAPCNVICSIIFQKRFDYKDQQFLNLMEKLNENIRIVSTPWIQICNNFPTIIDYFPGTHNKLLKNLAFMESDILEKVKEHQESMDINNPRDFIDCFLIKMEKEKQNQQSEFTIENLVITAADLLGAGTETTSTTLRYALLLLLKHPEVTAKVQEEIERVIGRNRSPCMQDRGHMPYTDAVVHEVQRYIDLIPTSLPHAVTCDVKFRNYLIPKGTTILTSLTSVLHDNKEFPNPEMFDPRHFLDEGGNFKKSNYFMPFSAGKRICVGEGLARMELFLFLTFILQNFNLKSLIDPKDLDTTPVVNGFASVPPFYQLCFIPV
SMILES,AC50,"activity, negative = inhibition"
O=C(Nc1ccccc1)N1CC[C@@]2(CCCN(C(=O)c3ccco3)C2)C1,–,-17.2% (inactive)
C=CCSc1nc(C)cc(/C=C\c2ccccc2)c1C#N,5.62 µM (active),–
CS(=O)(=O)N1CCC[C@@]2(CCN(c3ncccn3)C2)C1,–,0.968% (inactive)
O=C(O)[C@@H](S)[C@H](S)C(=O)O,–,-39.9% [at 11.4 µM] (inactive)
CCOC(=O)c1cnc(-c2ccccc2)nc1Oc1ccc(Cl)cc1,–,3.77% (inactive)
COc1cc(OC)cc(C(=O)NC(=S)Nc2ccc(Cl)c(C(=O)O)c2)c1,–,-28.3% (inactive)
Cn1c(SCC(=O)N/N=C/C=C\c2ccco2)nc2ccccc21,14.1 µM (active),–
CCN1C(=O)[C@H]2[C@H]3[C@H](O)[C@H](O)C/C(=N/OCC(C)C)[C@H]3CC[C@@H]2C1=O,–,28.2% [at 11.4 µM]
CC(=O)c1ccc(N2CCC(c3cc(-c4ccc(Cl)cc4Cl)n[nH]3)CC2)c([N+](=O)[O-])c1,0.282 µM (active),–
O=[N+]([O-])c1ccc(C2CCCC/C2=N\OCc2cccc(F)c2)c([N+](=O)[O-])c1 (stereo unspecified),7.08 µM (active),–
Cc1cc(C)nc(SCC(=O)Nc2ccccc2[N+](=O)[O-])n1,7.94 µM (active),–
O=[N+]([O-])c1ccc2nc(-c3ccc(Cl)cc3)n(OCc3ccccc3)c2c1,–,20.2% (inactive)
Cc1cc(Oc2ccc(-c3ccccc3)cc2)nc(N2CCOCC2)n1,14.1 µM (active),–
CN1CCN(c2ncc3nc(-c4cc(F)cc(F)c4)c(=O)n(C)c3n2)CC1,–,-2.58% (inactive)
CON1C(=O)C(=O)N(OC)C(C)(C)C1C (stereo unspecified),–,-27% (inactive)
Clc1ccc(Cl)c(SCCCN2CCNCC2)c1,–,11.4% [at 11.4 µM]
N=C(N)SCc1cccc(-c2nc3ccccc3c(=O)o2)c1,–,16.9% [at 11.4 µM]
Cc1ccc(-c2nnc(-c3ccc4ccccc4c3)o2)cc1,–,10.3% [at 11.4 µM]
Cc1nc2ccccc2n1CC(=O)N/N=C\C=C\c1ccccc1,7.08 µM (active),–
OCCN(Cc1ccccc1)Cc1cccc(Cl)c1Cl,0.282 µM (active),–
CCOC(=O)C1CCCN(C(=O)/C=C/c2cccc([N+](=O)[O-])c2)C1 (stereo unspecified),14.1 µM (active),–
O=S(=O)(c1ccccc1)N1CCC2(CCN(c3ncccn3)CC2)CC1,–,32.2% (inactive)
CC[n+]1c(/C=C/Nc2ccccc2)oc2ccccc21,–,-22% (inactive)

SMILES,AC50,"activity, negative = inhibition"
CCOC(=O)COc1c(OC)cc(Cl)cc1C1Nc2ccccc2C(=O)N1c1cccc(C)c1 (stereo unspecified),1.41 µM (active),–
CSc1nc(Sc2cccc(Cl)c2)c2ccccc2n1,6.31 µM (active),–
Cc1cnc(CNc2cc(-c3cccnc3)ncn2)cn1,–,-6.34% (inactive)
CCNc1ncc2nc(-c3ccc(Cl)cc3)c(=O)n(Cc3cccc(OC)c3)c2n1,–,11.2% (inactive)
CSc1nc(N)nc(SCC(=O)Nc2ccc(Cl)cc2)c1C#N,0.708 µM (active),–
COc1ccc(C(=O)N2CCC[C@@]3(CCN(Cc4ccccc4)C3)C2)cc1,–,-23.1% (inactive)
O=C(CSc1nc2ccccc2o1)Nc1nc2ccccc2s1,1.78 µM (active),–
COC(=O)[C@H](N)Cc1ccc(Cl)cc1,–,27.5% (inactive)
CCCN(CCC)CCCNC(=O)CS(=O)Cc1nc(-c2ccc(OC)c(OC)c2)oc1C (stereo unspecified),–,-24.7% (inactive)
CNc1nc(Cl)nc(NC(C)(C)C)n1,14.1 µM (active),–
CC(C)(CC(=O)N1CCN(c2ccc(Cl)cc2)CC1)CC1=NS(=O)(=O)c2ccccc2N1,7.94 µM (active),–
O=C(c1cc(O)c(O)c([N+](=O)[O-])c1)c1ccccc1F,–,-8.03% (inactive)
Cc1ccc(-c2[nH]n3c(=O)c4c(nc3c2C)CCCC4)cc1,3.98 µM (active),–
CCCCn1nnnc1SCC(=O)c1cc(Cl)ccc1OC,0.0708 µM (active),–
OC[C@@H](O)[C@@H](O)[C@@H](O)[C@@H](O)c1nc2ccc(Cl)cc2[nH]1,–,-0.441% [at 11.4 µM]
Cc1nc(SCC(=O)c2ccc(F)cc2)c([N+](=O)[O-])[nH]1,8.91 µM (active),–
Cn1c(=O)c(-c2ccc(F)cc2)nc2cnc(N3CCOCC3)nc21,–,-19.9% (inactive)
COC(=O)C[C@@H]1O[C@H]1[C@H](C)[C@@H](OC)C(C)C,3.98 µM (active),–
N#Cc1nc(-c2ccc(OCc3ccccc3)cc2)oc1NCCN1CCOCC1,5.62 µM (active),–
COc1ccc(CNc2ccnc(-c3cccc(NS(C)(=O)=O)c3)n2)c(OC)c1,15.8 µM (active),–
Cc1ccccc1NS(=O)(=O)c1cc(C(=O)Nc2cccc(N(C)S(C)(=O)=O)c2)ccc1C,3.55 µM (active),–
CCOC(=O)COc1cc(OCC(=O)OCC)c2c(=O)cc(-c3ccccc3)oc2c1,14.1 µM (active),–
CC(=O)Nc1ccc(OC[C@@H](O)CNC(C)C)cc1,–,27.7% [at 25.6 µM]

# From PubChem BioAssay AID1851 (National Center for Advancing Translational Sciences (NCATS), 2009)
